We go through 11 molecules from ChEMBL document CHEMBL3988442, “University of Dundee, Small-Polar-MMV Screening Library” (2021).

For some of these results: Results with a measured potency or affinity are listed apart.

Common to all, as to set-up: scale not given: direction of the effect not stated beside the values
In test [1] the target is Protein translocase subunit SecA (Escherichia coli (strain K12)) (UniProt P10408). Description: Assay to Identify E. coli SecA ATPase Inhibitors. Type of test: functional. The conditions noted are these: 30 µM.
Protein translocase subunit SecA (Escherichia coli (strain K12)), sequence (P10408 whole entry): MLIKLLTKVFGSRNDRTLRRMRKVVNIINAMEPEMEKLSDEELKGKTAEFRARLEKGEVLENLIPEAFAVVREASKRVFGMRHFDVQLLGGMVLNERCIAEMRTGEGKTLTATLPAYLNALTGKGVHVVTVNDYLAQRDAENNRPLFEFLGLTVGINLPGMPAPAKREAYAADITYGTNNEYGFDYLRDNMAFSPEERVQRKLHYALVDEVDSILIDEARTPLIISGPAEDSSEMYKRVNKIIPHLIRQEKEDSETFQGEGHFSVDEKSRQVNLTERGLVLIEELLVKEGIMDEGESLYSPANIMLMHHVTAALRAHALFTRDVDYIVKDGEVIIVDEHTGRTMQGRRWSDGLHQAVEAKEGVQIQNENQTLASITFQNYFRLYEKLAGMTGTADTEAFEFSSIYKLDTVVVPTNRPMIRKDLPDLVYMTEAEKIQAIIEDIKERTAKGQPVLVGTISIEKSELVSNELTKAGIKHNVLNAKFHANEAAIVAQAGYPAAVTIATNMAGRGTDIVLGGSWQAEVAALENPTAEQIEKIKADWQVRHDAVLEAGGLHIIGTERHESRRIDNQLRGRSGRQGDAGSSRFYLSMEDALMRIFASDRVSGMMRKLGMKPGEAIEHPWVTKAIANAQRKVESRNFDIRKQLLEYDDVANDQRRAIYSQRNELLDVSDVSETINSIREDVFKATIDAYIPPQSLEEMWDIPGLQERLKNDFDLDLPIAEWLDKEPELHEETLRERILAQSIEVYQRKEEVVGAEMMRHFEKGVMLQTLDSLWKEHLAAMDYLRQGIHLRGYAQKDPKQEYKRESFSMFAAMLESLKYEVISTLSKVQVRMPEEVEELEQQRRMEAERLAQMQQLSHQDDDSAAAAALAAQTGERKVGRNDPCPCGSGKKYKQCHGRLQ
Test [2] has as its target T1, Ubiquitin-activating enzyme e1, putative (Leishmania donovani (strain BPK282A1)) (UniProt E9BSI1).
T1 sequence (whole entry): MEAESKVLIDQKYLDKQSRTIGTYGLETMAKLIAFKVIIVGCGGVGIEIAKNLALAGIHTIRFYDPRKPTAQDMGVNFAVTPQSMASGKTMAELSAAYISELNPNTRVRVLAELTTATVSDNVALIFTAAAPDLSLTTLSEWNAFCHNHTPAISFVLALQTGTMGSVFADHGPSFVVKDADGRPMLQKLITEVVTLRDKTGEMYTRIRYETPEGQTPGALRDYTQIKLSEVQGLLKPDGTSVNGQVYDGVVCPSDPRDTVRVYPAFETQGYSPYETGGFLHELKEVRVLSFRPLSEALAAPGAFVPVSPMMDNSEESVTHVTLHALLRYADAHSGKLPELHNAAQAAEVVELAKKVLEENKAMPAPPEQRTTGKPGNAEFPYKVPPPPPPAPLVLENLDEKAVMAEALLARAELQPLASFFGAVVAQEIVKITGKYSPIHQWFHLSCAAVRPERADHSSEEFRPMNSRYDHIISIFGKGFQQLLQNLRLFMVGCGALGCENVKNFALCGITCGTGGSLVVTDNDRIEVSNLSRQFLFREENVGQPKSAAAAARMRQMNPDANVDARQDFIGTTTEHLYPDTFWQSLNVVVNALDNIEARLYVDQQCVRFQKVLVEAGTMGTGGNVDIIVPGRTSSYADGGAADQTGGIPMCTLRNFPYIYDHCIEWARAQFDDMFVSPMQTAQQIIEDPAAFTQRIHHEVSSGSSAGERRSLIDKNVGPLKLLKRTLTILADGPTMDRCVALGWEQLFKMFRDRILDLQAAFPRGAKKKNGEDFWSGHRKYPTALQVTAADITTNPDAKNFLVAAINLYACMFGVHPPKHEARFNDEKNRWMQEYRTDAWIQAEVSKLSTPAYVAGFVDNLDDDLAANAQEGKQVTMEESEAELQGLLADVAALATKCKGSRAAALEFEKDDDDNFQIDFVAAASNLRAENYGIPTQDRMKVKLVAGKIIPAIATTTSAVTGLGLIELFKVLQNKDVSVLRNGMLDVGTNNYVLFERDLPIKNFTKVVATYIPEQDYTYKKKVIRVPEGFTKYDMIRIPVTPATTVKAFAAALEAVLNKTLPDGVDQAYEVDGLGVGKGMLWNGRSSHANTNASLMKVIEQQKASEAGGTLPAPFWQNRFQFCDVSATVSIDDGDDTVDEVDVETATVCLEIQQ
The test can be described thus: Leishmania donovani Ubiquitin Activating Enzyme (LdE1). Type of test: functional. The conditions noted are these: 30 µM.

Test [3] addresses AMP-activated protein kinase, AMPK (Homo sapiens) (UniProt P54646+O43741+P54619+Q9UGJ0+Q9Y478+Q13131+Q9UGI9). Description: AMP-dependent Kinase enzyme assay. An in vitro enzyme assay that detects ADP turnover that is directly proportional to AMPK activity. This uses naive AMPK that is activated during the assay with MK-8722. The note with it: 30 µM. Type of test: functional.
The target in test [4] is Sialic acid-binding Ig-like lectin 9 (Homo sapiens) (UniProt Q9Y336). The test can be described thus: Hs-Siglec9 ALPHAscreen SOP 20170721. The note with it: 10 µM. Background: Alpha assays give light when donor and acceptor beads are brought close together.
Sialic acid-binding Ig-like lectin 9 (Homo sapiens), sequence (Q9Y336 whole entry): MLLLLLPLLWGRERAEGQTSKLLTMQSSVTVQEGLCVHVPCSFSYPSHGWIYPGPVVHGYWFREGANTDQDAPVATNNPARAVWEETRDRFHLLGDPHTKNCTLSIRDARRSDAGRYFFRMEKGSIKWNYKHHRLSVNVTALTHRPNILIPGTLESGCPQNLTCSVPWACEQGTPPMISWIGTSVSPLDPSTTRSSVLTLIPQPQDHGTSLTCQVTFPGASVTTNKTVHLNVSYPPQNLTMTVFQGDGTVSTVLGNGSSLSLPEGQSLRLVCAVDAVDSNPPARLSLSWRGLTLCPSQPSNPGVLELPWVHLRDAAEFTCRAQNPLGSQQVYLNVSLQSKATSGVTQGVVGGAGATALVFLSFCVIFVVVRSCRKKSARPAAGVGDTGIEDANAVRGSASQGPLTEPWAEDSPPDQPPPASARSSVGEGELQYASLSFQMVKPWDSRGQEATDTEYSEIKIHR
The next test concerns Trypanosoma cruzi. The test can be described thus: Trypanosoma cruzi phosphomannomutase and mannose-1-phosphate guanylyltransferase assay. Type of test: functional. The note with it: 10 µM.
In test [5] the target is T2, Arginase-2, mitochondrial (Homo sapiens) (UniProt P78540).
T2 sequence (whole entry): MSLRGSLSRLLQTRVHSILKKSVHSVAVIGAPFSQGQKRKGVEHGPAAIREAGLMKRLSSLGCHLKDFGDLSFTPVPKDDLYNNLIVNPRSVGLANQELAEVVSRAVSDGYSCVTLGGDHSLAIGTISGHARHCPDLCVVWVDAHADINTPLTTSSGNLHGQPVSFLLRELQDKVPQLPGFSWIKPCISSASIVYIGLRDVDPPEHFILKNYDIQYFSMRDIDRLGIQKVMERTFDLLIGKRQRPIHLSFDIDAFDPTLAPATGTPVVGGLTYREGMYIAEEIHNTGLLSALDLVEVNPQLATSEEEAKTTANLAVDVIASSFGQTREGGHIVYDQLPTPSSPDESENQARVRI
Description: in vitro enzyme assay to detect the production of urea directly proportional to the activity of Arginase II. Note: in the data most compounds retested in dose-response had high values. Type of test: functional. The note with it: 33.3 µM.

Test [6] concerns the target T3, Proteasome subunit beta (Trypanosoma cruzi) (UniProt O96673).
T3 sequence (whole entry): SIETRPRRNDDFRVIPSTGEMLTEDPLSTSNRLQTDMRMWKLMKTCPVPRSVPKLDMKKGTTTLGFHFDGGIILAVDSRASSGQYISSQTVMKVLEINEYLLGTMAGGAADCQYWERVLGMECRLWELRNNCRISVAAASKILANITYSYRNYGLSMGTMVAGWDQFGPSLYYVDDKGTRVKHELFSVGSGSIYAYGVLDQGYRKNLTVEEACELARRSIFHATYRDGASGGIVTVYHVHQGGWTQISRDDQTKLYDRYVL
Description: Trypanosoma cruzi proteasome chymotrypsin-like activity (TcProtChymo) assay. Note: in the data most compounds retested in dose-response had high values. The test is classed as functional. The note with it: 9.37 µM.

Another test is filed under the species Homo sapiens. The test can be described thus: To identify inhibition of the IFN signalling (Jak-Stat) pathway via expression of an eGFP reporter gene under the control of an IFN-stimulated response element (ISRE) containing MxA promoter. The test is classed as functional. The conditions noted are these: 30 µM. On the technique in general: In a reporter assay the amount or activity of a reporter protein is the signal.

Test [7] deals with T4, Tyrosyl-tRNA synthetase, putative (Trypanosoma cruzi (strain CL Brener)) (UniProt Q4DSP6).
T4 sequence (whole entry): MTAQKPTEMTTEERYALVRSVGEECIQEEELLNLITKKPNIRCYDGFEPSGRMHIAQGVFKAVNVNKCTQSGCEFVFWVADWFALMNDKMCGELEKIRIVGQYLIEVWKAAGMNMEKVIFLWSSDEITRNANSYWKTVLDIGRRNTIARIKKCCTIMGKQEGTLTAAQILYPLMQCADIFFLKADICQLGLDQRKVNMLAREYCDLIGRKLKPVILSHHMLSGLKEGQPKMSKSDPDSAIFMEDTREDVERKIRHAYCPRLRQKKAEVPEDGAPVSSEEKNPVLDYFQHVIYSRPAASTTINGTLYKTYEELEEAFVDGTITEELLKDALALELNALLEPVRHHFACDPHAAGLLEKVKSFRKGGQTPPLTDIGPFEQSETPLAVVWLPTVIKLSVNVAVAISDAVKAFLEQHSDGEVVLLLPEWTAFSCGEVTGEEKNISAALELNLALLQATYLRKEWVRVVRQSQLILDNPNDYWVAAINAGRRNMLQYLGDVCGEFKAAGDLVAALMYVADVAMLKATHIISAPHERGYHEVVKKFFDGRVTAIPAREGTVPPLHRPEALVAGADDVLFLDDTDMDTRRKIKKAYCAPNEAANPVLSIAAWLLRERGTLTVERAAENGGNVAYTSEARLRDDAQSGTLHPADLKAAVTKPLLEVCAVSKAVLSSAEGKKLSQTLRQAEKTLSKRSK
The test can be described thus: Trypanosoma cruzi tyrosyl tRNA synthetase (TcYRS) _High Tyrosine SOP. Note: in the data most compounds retested in dose-response had high values. The test is classed as functional. The note with it: 30 µM.

Test [8] has as its target T4, Tyrosyl-tRNA synthetase, putative (Trypanosoma cruzi (strain CL Brener)). Description: Trypanosoma cruzi tyrosyl tRNA synthetase (TcYRS) SOP. Type of test: functional. The conditions noted are these: 30 µM.
In test [9] the target is Chromo domain-containing protein 1 (Saccharomyces cerevisiae (strain ATCC 204508 / S288c) (Baker's yeast)) (UniProt P32657). The test can be described thus: ScCHD-1 Enzyme Inhibition Assay. Note: in the data most compounds retested in dose-response had high values. The test is classed as functional. The conditions noted are these: 30 µM.
Chromo domain-containing protein 1 (Saccharomyces cerevisiae (strain ATCC 204508 / S288c) (Baker's yeast)), sequence (P32657 whole entry, the tested form may be a part): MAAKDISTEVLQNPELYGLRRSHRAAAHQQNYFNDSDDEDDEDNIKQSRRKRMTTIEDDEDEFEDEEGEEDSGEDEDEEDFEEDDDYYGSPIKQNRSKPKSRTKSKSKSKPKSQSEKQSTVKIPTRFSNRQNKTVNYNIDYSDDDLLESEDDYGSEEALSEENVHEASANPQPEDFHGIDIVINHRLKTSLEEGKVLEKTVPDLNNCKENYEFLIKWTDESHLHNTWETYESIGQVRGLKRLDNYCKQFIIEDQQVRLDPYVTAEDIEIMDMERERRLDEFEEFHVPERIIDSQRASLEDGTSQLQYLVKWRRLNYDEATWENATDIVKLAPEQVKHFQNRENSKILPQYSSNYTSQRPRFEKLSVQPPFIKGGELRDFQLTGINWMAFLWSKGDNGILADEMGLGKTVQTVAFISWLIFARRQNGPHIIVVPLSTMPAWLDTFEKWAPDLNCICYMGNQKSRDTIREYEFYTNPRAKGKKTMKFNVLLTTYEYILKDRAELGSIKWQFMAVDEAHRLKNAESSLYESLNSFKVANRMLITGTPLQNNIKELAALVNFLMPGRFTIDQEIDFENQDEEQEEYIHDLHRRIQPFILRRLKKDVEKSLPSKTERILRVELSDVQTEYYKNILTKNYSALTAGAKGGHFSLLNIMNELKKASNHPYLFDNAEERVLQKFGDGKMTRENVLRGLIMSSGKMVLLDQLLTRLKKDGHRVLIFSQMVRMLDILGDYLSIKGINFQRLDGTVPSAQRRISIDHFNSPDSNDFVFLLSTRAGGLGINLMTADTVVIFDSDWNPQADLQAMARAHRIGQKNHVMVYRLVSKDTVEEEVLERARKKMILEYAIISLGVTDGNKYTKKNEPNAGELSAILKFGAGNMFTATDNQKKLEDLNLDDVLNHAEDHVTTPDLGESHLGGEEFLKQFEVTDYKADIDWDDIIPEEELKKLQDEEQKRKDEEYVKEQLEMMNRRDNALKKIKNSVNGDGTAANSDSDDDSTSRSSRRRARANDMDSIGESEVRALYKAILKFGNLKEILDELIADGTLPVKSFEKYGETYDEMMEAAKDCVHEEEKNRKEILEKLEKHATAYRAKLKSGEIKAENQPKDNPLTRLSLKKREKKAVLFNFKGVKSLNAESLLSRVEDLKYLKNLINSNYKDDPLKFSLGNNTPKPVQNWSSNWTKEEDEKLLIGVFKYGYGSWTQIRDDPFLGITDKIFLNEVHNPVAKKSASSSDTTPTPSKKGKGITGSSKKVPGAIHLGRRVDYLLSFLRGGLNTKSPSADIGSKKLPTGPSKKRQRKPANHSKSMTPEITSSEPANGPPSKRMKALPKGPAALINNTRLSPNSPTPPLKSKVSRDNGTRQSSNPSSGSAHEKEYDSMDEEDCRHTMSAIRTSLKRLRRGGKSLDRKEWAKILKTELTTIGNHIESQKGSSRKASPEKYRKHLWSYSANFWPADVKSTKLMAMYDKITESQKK

As to `CCN1CC2(CC1=O)CN(C(C)=O)CCN(C(=O)c1ccco1)C2` (stereo unspecified), the Percent Effect in test [1] is -1.61%; in test [2], 5.48%; in test [3] it was -6.62%; in test [4], 5.12%; with Trypanosoma cruzi it was -0.595%; in test [5], -4.79%. Besides, the Percent Effect in test [6] is 5.05%; in the test listed under Homo sapiens, 4.81%; in test [7], 1.04%; in [8] it was 3.7%; in [9], -1.88%.

As for `COc1ccc(CN2C[C@@H](OCc3ccccn3)[C@H]3COC[C@H]32)cc1`, the Percent Effect in [1] is -4.56%; in test [2], -8.11%; in [3], -0.636%; in test [4] it was -1.37%; in the test on Trypanosoma cruzi, -3.62%; in test [5], 6.05%. Besides, the Percent Effect in test [6] was 20.1%; in the test filed under Homo sapiens, 22.6%; in test [7], -1.08%; in [8], 12.8%; in test [9], 2.02%.

Consider `CC(=O)N1CCCN(C(=O)c2cnc3n[nH]c(C)c3c2)CC1`, for which the Percent Effect in test [1] was -1.9%; in [2] it was 15.8%; in [3] it was -3.49%; in test [4], 5.52%; in the test with Trypanosoma cruzi, 3.08%; in test [5], 3.96%. Besides, the Percent Effect was 2.45% in [6]; -3.15% in the test listed under Homo sapiens; 9.36% in test [7]; 23.5% in test [8]; -9.47% in test [9].

Take `CC(CNC(=O)c1ccccc1Oc1cccnc1)N(C)C` (stereo unspecified): the Percent Effect is -2.21% in test [1]; 10.8% in test [2]; -2.99% in [3]; 12.9% in test [4]; 5.41% in the test with Trypanosoma cruzi; -0.476% in test [5]. The Percent Effect in [6] was 5.69%; in the test filed under Homo sapiens it was -6.47%; in [7], 3.7%; in test [8], 9.76%; in [9] it was -1.53%.

For `O=C(c1ccc(Br)o1)N1CCCC(n2cncn2)C1` (stereo unspecified), the Percent Effect is -5.45% in test [1]; -1.39% in test [2]; 0.96% in test [3]; -6.28% in test [4]; -3.6% in the test with Trypanosoma cruzi; -2.21% in test [5]. Further, the Percent Effect is 4.04% in test [6]; 7.55% in the test listed under Homo sapiens; 0% in test [7]; 2.56% in [8]; 1.43% in test [9].

Consider `O=C(Cc1ccsc1)NCC1OCCc2cn(CC3CC3)nc21` (stereo unspecified), for which the Percent Effect in test [1] was -2.34%; in test [2] it was 7.79%; in [3], 4.36%; in test [4] it was -0.104%; in the test on Trypanosoma cruzi it was -3.06%; in test [5], 4.52%. Besides, the Percent Effect in test [6] was 9.92%; in the test filed under Homo sapiens it was 10.1%; in test [7], 8.47%; in [8], 8.97%; in test [9], -0.722%.

With `O=C(c1ccsc1)N1CCc2c(CNc3ncccn3)n[nH]c2C1`, the Percent Effect is -4.87% in test [1]; 10.7% in [2]; 4.32% in test [3]; 1.51% in [4]; 6.95% with Trypanosoma cruzi; -44.6% in [5]. Further, the Percent Effect in test [6] was 1.88%; in the test filed under Homo sapiens, 9.05%; in test [7], -1.04%; in test [8], 7.5%; in test [9], -6.05%.

On to `CCS(=O)(=O)N1CCc2c(CN(C)Cc3ccco3)cncc2C1`, for which the Percent Effect in [1] is -1.78%; in test [2], -2.67%; in test [3], 2.28%; in test [4], 4.22%; with Trypanosoma cruzi it was -3.86%; in test [5] it was -1.61%. The Percent Effect is 11.3% in test [6]; -0.516% in the test listed under Homo sapiens; -2.08% in test [7]; 5% in test [8]; -3.58% in test [9].

In the case of `COCc1ccccc1NC(=O)[C@@H]1CCCN1C(=O)c1ccco1`, the Percent Effect in test [1] was -0.218%; in test [2], 9.72%; in test [3], -5.33%; in test [4] it was 20.1%; in the test with Trypanosoma cruzi, 2.82%; in test [5] it was 6.62%. The Percent Effect in [6] was 12.8%; in the test listed under Homo sapiens, 8.02%; in test [7], 1.05%; in [8], 5.13%; in [9] it was -1.82%.

As for `COCc1nc(CN2CCC3(CCCO3)CCC2=O)no1` (stereo unspecified), the Percent Effect was -7.29% in [1]; 5.33% in test [2]; -4.46% in test [3]; 6.25% in [4]; 7.3% in the test with Trypanosoma cruzi; -2.6% in test [5]. Also, the Percent Effect in [6] was 12%; in the test listed under Homo sapiens it was 10.4%; in [7] it was 6.01%; in [8], 3.7%; in test [9], -5.51%.

Regarding `COCCN1CCC2(CCN(Cc3nccs3)CC2)C1=O`, the Percent Effect in test [1] was -1.23%; in [2], -2.67%; in [3], -1.24%; in test [4] it was 5.18%; in the test on Trypanosoma cruzi, -5.79%; in test [5], -11.7%. Also, the Percent Effect in [6] is 2.91%; in the test listed under Homo sapiens, -7.71%; in [7], 6.25%; in test [8], 2.5%; in test [9] it was 0.122%.
